{"source": "PubChem BioAssay", "note": "The source made the active and inactive calls.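 The calls were made as follows: active = at least 20% inhibition of 6-phosphogluconate dehydrogenase activity; inactive = the rest.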"}
{"target": "6-phosphogluconate dehydrogenase, decarboxylating (Homo sapiens) (UniProt P52209)", "sequence (P52209 whole entry, looked up)": "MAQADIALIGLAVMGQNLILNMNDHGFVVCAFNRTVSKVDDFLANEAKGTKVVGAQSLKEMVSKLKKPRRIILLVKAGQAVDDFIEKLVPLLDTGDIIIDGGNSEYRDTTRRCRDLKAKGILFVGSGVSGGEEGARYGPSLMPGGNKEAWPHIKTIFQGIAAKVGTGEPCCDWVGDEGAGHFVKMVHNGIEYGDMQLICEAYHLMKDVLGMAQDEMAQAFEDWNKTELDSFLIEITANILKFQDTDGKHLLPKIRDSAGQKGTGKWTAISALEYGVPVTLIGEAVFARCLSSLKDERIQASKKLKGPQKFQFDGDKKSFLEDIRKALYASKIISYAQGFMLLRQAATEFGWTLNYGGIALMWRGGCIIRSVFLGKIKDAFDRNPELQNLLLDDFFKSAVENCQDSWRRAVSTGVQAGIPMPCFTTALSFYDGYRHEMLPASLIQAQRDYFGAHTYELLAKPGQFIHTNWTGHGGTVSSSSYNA", "assay": "inhibition of human phosphogluconate dehydrogenase – biochemical, recombinant enzyme, NADPH absorbance, primary screen (AID 1159550)", "details": "recombinant 6PGD, NADPH absorbance 341 nm; at 10 µM; hits give high values"}
{"smiles": "O=C(O)[C@H]1CCCNC1", "inhibition": "2.88% (inactive)"}
{"smiles": "C[C@]12CC[C@@H](O)C[C@H]1CC[C@@H]1[C@@H]2C(=O)C[C@@]2(C)[C@H]1CC[C@]2(O)C(=O)CO", "inhibition": "-17% (inactive)"}
{"smiles": "CC(C)(OC(=O)c1ccccc1)[C@@H]1Cc2cc3ccc(=O)oc3cc2O1", "inhibition": "20% (active)"}
{"smiles": "COc1ccc(C2COc3cc(O)ccc3C2)c(OC)c1O", "note": "(stereo unspecified)", "inhibition": "1.81% (inactive)"}
{"smiles": "COC(=O)CCC(=O)O[C@H]1CCC2(C)C(CCC3C2C(=O)[C@@H](O)C2(C)C3CC3OC4(CCC(C)CO4)C(C)C32)C1", "note": "(stereo partly specified)", "inhibition": "4.65% (inactive)"}
{"smiles": "CC1=CC(=O)C2C(C)(C)CCCC2(C)C1(O)CCc1ccoc1", "note": "(stereo unspecified)", "inhibition": "-22.2% (inactive)"}
